A word on the AC50: it is the concentration giving half of the maximal activity seen.

From PubChem BioAssay (EPA / NIEHS) come the findings set out here.

Structures are written as SMILES. Records with an inconclusive call do not appear. Activity calls are given as the source filed them. How the source made its calls: active means hit-call score of the fitted dose curve at least 0.9, where 1 is the maximum; inconclusive means response in the unintended direction; inactive means score below 0.9.

This assay can be described thus: ACEA_ER_80hr: ACEA Biosciences xCELLigence Real-Time Cell Analysis on Estrogen Receptor Agonism for Proliferation (AID 2282667). Conditions: T47D proliferation, impedance (xCELLigence), 80 h. Here is the method: ACEA_ER is a cell-based, single-readout assay that uses T47D, a human breast cell line, with measurements taken at 80 hours after chemical dosing in a 96-well plate, although TO2 (mc0.srcf) used a 384-well plate. Differences in plate size can be ignored given data normalization.ACEA_ER_80hr is one of two assay component(s) measured or calculated from the ACEA_ER assay. It is designed to make measurements of real-time cell-growth kinetics, a form of growth reporter, as detected with electrical impedance signals by Real-Time Cell Electrode Sensor (RT-CES) technology.Data from the assay component ACEA_ER_80hr was analyzed into 1 assay endpoint. This assay endpoint, ACEA_ER_80hr_Positive, was analyzed in the positive analysis fitting direction relative to DMSO as the negative control and baseline of activity. Using a type of growth reporter, measures of the cells for gain-of-signal activity can be used to understand the signaling at the pathway-level as they relate to the gene ESR1. Furthermore, this assay endpoint can be referred to as a primary readout, because this assay has produced multiple assay endpoints where this one serves a signaling function. To generalize the intended target to other relatable targets, this assay endpoint is annotated to the nuclear receptor intended target family, where the subfamily is steroidal.
The xCELLigence system Multi-E-Plate stations were used to measure the time-dependent response to chemicals. Each compound was tested in an eight-point, 1:4 serial dilution series starting at a maximum final concentration of 100 uM. A maximum starting concentration of 0.5% DMSO was present in the 100 uM chemical samples and was diluted along with the test article dilution series. The screen was performed in biological duplicate using two separate, 96-well, E-Plates 96 for each dilution series (n = 2). Positive controls (MG132 and E2) and a negative control (assay media) were tested in quadruplicate on each testing plate. […] Reference compounds were tested with 8 concentrations with 1:5 serial dilutions. All screening was carried out by ACEA Biosciences, Inc. (San Diego, CA). T-47D cells purchased from ATCC were maintained in RPMI1640 media supplemented with 10% characterized fetal bovine serum (FBS). […] Cells were then detached and seeded in E-Plates 96 in assay medium. After overnight monitoring of growth once every hour, compounds were added to […] cells and remained in the medium until the end of the experiment. Cellular responses were then recorded once every 5 min for the first 5 h, and once every hour for an additional 100 h.
On to `CC(C)CCCCCOC(=O)CS`, for which the outcome was inactive.
The same measure, in the same setting: under `CCOc1ccc(NC(N)=O)cc1` stands “inactive”; under `COC(=O)C=Cc1ccccc1`, “inactive”.
Regarding `CCCCOCCOC(=O)COc1ccc(Cl)cc1Cl`, the AC50 was 10.8 µM (active).
With `CCCCNS(=O)(=O)c1ccccc1`, the molecule was called inactive.
With `CC1CCC(C(C)(C)S)C(=O)C1` (stereo not given), the molecule was called inactive.
The same measure, in the same setting: then `CC(C)c1ccc2ncccc2c1`, with “inactive”; and `C=C(C)C1CC=C(C)C(OC(C)=O)C1` (stereo not given), with “inactive”; and `Cc1c(Cl)cccc1Cl`, with “inactive”.
Same read-out and setting: then `Cc1c(O)cccc1O`, with “inactive”; and `CC(C)(C)N`, with “inactive”.
As to `CCCCOC(=O)C(C)CC` (stereo not given), the outcome was inactive.
Regarding `CCc1cccc(C)c1N(C(=O)CS(=O)(=O)O)C(C)COC` (stereo not given), the outcome was inactive.
The same measure, in the same setting: then `CC(=O)OC/C=C(/C)CCC=C(C)C`, with “inactive”; and `CC(C)CC(=O)OCc1ccccc1`, with “inactive”.
For the molecule `CCCCCCC=O`, the AC50 is 10.9 µM (active).
As for `CCNc1nc(NC(C)(C)C)nc(OC)n1`, the molecule was classed as inactive.
Turning to `N#Cc1ccc(C(c2ccc(C#N)cc2)n2cncn2)cc1`, the molecule was called inactive.
In the case of `Nc1cccc(N)n1`, the outcome was inactive.
On the same count and under the same terms, under `C=CC(=O)O[C@H]1C[C@@H]2CC[C@@]1(C)C2(C)C` stands “inactive”; under `COC(OC)(C(=O)c1ccccc1)c1ccccc1`, “inactive”.
Same read-out and setting: under `Cc1c(C(=O)c2c[nH]n(C)c2=O)ccc(S(C)(=O)=O)c1C1=NOCC1` stands “inactive”; under `O=C(OCCc1ccccc1)c1ccccc1`, “inactive”.
For the molecule `Cc1ccccc1CCO`, the result was inactive.
In the case of `CC(=O)C(C)C`, the molecule was called inactive.
Still for that read-out and setting: then `CC(=O)CCC1=C(C)CCCC1(C)C`, with “inactive”.
Still for that read-out and setting: under `CCCCCCCCCC(C)=O` stands “inactive”.
Same read-out and setting: under `O=C(O[C@@H]1Cc2c(O)cc(O)cc2O[C@@H]1c1cc(O)c(O)c(O)c1)c1cc(O)c(O)c(O)c1` stands “inactive”; under `CO[Si](C)(C)OC`, “inactive”.
As to `O=C(O)c1cc(O)c2ccccc2c1O`, the call was inactive.
On the same count and under the same terms, under `Cc1ccc(C)c(OCCCC(C)(C)C(=O)O)c1` stands “inactive”; under `CCCCC(CC)COS(=O)(=O)O` (stereo not given), “inactive”; under `O=C1CCCN1C1CCCCC1`, “inactive”.
Same read-out and setting: then `CC(=O)OCCc1ccccc1`, with “inactive”; and `CCc1cccc(C)c1N`, with “inactive”; and `Nc1ccc(O)c([N+](=O)[O-])c1`, with “inactive”.
On to `NNS(=O)(=O)c1ccc(Oc2ccc(S(=O)(=O)NN)cc2)cc1`, for which the molecule was classed as inactive.
Consider `O=C(O)/C=C/c1ccccc1`, for which the AC50 was 2.06 µM (active).
Consider `CCCCCCCCCCCC(=O)N(C)CC(=O)O`, for which the outcome was inactive.
The same measure, in the same setting: under `CCN(CC)c1cccc(C)c1` stands “inactive”.
